Inconclusive results are not listed. A call without a number means that no potency is given here. Active and inactive are the calls of the source. The call rests on the fitted dose curve; in most records, active means well fitted curve in the direction sought with a large enough effect in the repeat runs; inconclusive means weak or mixed curves; inactive means no such curve, though single readings can be large; an effect the other way counts as inactive or inconclusive.
Assay: qHTS RealTime-Glo MT Cell Viability Assay in HEK293 cells - 8 hour (AID 1224887); further: nearly all actives have a fitted effect of over 50% in size; further: potency means the concentration at half of the fitted maximal effect; on activity change, negative = cytotoxicity: top concentration of the series differs between compounds
Settings: RealTime-Glo luminescence; series mostly up to 76.8 µM
In short: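 HEK293 cells mixed with RealTime-Glo reagents (NanoLuc plus cell-permeant prosubstrate) at 600 cells/well, preincubated 5 h at 37 C/5% CO2, then given 23 nL compound in DMSO. Nonlytic luminescence from viable cells was read at 0, 8, 16, 24, 32 and 40 h.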
For `C#CCOC(C(=O)OCCN(C)C)(c1ccccc1)c1ccccc1`, the Potency was “inactive”.
In the case of `Brc1ccccc1`, the Potency is reported as “inactive”.
In the case of `C[C@]12CC[C@H]3[C@@H](CCC4=CC(=O)CC[C@@H]43)[C@@H]1CC[C@@H]2OC(=O)CCC1CCCCC1`, the Potency is reported as “inactive”.
For `Cn1sc(Cl)cc1=O`, the Potency was “inactive”.
For `CC(C)O.CC(C)O.OCCN(CCO)CCO.OCCN(CCO)CCO.[Ti]`, the Potency was “inactive”.
In the case of `NCC(CC(=O)O)c1ccc(Cl)cc1` (stereo not drawn), the activity change, negative = cytotoxicity is reported as 1.53% [at 0.29 µM] (inactive).
With `CCOS(C)(=O)=O` the Potency was “inactive”.
With `O=C(NCc1cccnc1)Nc1ccc([N+](=O)[O-])cc1` the Potency was “inactive”.
With `ClCCCCBr` the Potency was “inactive”.
In the case of `COP(=S)(OC)Oc1cc(Cl)c(I)cc1Cl`, the Potency is reported as “inactive”.
In the case of `Nc1ccc([N+](=O)[O-])cc1[N+](=O)[O-]`, the Potency is reported as “inactive”.
With `CN1C(=O)NC(=O)C(C)(C2=CCCCC2)C1=O` (stereo not drawn) the Potency was “inactive”.
For `C=CC(=O)OCC(C)O` (stereo not drawn), the Potency was “inactive”.
For `C=CCC1([C@H](C)CCC)C(=O)NC(=O)NC1=O`, the Potency was “inactive”.
With `COc1cc(Cl)c(OC)cc1Cl` the Potency was “inactive”.
With `CCCN(CCC)c1c([N+](=O)[O-])cc(S(C)(=O)=O)cc1[N+](=O)[O-]` the Potency was 13.8 µM (active).
In the case of `CCc1ccc(C(=O)NN(C(=O)c2cc(C)cc(C)c2)C(C)(C)C)cc1`, the Potency is reported as “inactive”.
With `Clc1cc(Cl)c(Cl)c(Cl)c1` the Potency was “inactive”.
With `CC(C)(OO)c1ccccc1` the Potency was “inactive”.
For `Nc1ccc(N=Nc2ccc(-c3ccc(N=Nc4c(S(=O)(=O)O)cc5cc(S(=O)(=O)O)c(N=Nc6ccccc6)c(O)c5c4N)cc3)cc2)c(N)c1`, the Potency was “inactive”.
With `N#Cc1ccc(Cl)cc1` the Potency was “inactive”.
For `CC(=O)C(C)(C)C`, the Potency was “inactive”.
With `C[N+](C)(C)CCCl` the Potency was “inactive”.
For `CCOP(=S)(OCC)SCSCC`, the Potency was “inactive”.
For `O=C(O)COc1ccc(Cl)cc1`, the Potency was “inactive”.
In the case of `ClCc1cccc(Cl)c1`, the Potency is reported as “inactive”.
With `COC1=CC(=O)O[C@@H](CCc2ccccc2)C1` the Potency was “inactive”.

Assay: A CellTox Green Cytotoxicity Assay to monitor cytotoxicity in HEK293 cells - 16 hour (AID 1224888); further: nearly all actives have a fitted effect of over 35% in size
Settings: CellTox Green fluorescence; series mostly up to 76.8 µM
In short: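 HEK293 cells premixed with CellTox Green dye were seeded at 600 cells/well and left 5 h at 37 C/5% CO2 before pin transfer of 23 nL compound in DMSO. Fluorescence from dye bound to dead-cell DNA was read during 40 h treatment.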
With `C#CCOC(C(=O)OCCN(C)C)(c1ccccc1)c1ccccc1` the Potency was “inactive”.
For `Brc1ccccc1`, the Potency was “inactive”.
In the case of `C[C@]12CC[C@H]3[C@@H](CCC4=CC(=O)CC[C@@H]43)[C@@H]1CC[C@@H]2OC(=O)CCC1CCCCC1`, the Potency is reported as “inactive”.
For `Cn1sc(Cl)cc1=O`, the Potency was “inactive”.
For `CC(C)O.CC(C)O.OCCN(CCO)CCO.OCCN(CCO)CCO.[Ti]`, the Potency was “inactive”.
In the case of `c1ccoc1`, the Potency is reported as “inactive”.
In the case of `O=C1c2ccccc2C(=O)C1C(=O)C(c1ccccc1)c1ccccc1`, the Potency is reported as “inactive”.
For `NCC(CC(=O)O)c1ccc(Cl)cc1` (stereo not drawn), the activity change was -9.31% [at 0.29 µM, active compounds read high] (inactive).
In the case of `CCOS(C)(=O)=O`, the Potency is reported as “inactive”.
In the case of `O=C(NCc1cccnc1)Nc1ccc([N+](=O)[O-])cc1`, the Potency is reported as “inactive”.
In the case of `Cc1ccccc1CCl`, the Potency is reported as “inactive”.
For `ClCCCCBr`, the Potency was “inactive”.
With `COP(=S)(OC)Oc1cc(Cl)c(I)cc1Cl` the Potency was “inactive”.
With `Nc1ccc([N+](=O)[O-])cc1[N+](=O)[O-]` the Potency was “inactive”.
For `CN1C(=O)NC(=O)C(C)(C2=CCCCC2)C1=O` (stereo not drawn), the Potency was “inactive”.
For `O=C(CBr)Nc1ccc(Cl)cc1C(=O)c1ccccc1F`, the Potency was “inactive”.
In the case of `C=CC(=O)OCC(C)O` (stereo not drawn), the Potency is reported as “inactive”.
In the case of `CC1C(=O)C[C@]2(C(C)C)C[C@H]12` (stereo partly drawn), the Potency is reported as “inactive”.
With `C=CCC1([C@H](C)CCC)C(=O)NC(=O)NC1=O` the Potency was “inactive”.
In the case of `COc1cc(Cl)c(OC)cc1Cl`, the Potency is reported as “inactive”.
In the case of `CCCCCCCCCCOC(=O)c1ccccc1C(=O)OCCCCCCCCCC`, the Potency is reported as “inactive”.
With `CCCN(CCC)c1c([N+](=O)[O-])cc(S(C)(=O)=O)cc1[N+](=O)[O-]` the Potency was “inactive”.
In the case of `CCc1ccc(C(=O)NN(C(=O)c2cc(C)cc(C)c2)C(C)(C)C)cc1`, the Potency is reported as “inactive”.
With `Clc1cc(Cl)c(Cl)c(Cl)c1` the Potency was “inactive”.
For `CC(C)(OO)c1ccccc1`, the Potency was “inactive”.
With `Nc1ccc(N=Nc2ccc(-c3ccc(N=Nc4c(S(=O)(=O)O)cc5cc(S(=O)(=O)O)c(N=Nc6ccccc6)c(O)c5c4N)cc3)cc2)c(N)c1` the Potency was “inactive”.
In the case of `N#Cc1ccc(Cl)cc1`, the Potency is reported as “inactive”.
With `CC(=O)C(C)(C)C` the Potency was “inactive”.
For `C[N+](C)(C)CCCl`, the Potency was “inactive”.
With `CN1C[C@H](CNC(=O)OCc2ccccc2)C[C@@H]2c3cccc4c3c(cn4C)C[C@H]21` the Potency was “inactive”.
For `CCOP(=S)(OCC)SCSCC`, the Potency was “inactive”.
For `O=C(O)COc1ccc(Cl)cc1`, the Potency was “inactive”.
For `ClCc1cccc(Cl)c1`, the Potency was “inactive”.
For `COCC(C)N(C(=O)CCl)c1c(C)csc1C` (stereo not drawn), the Potency was “inactive”.
In the case of `COC1=CC(=O)O[C@@H](CCc2ccccc2)C1`, the Potency is reported as “inactive”.

Assay: qHTS RealTime-Glo MT Cell Viability Assay in HepG2 cells - 0 hour (AID 1224889); further: nearly all actives have a fitted effect of over 50% in size
Settings: RealTime-Glo luminescence; series mostly up to 76.8 µM
In short: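 Viability was tracked continuously by NanoLuc luminescence from prosubstrate reduced by living HepG2 cells, at successive time points over 40 h of compound exposure. Cells with reagent were preincubated 5 h at 37 °C before compound addition.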
With `C#CCOC(C(=O)OCCN(C)C)(c1ccccc1)c1ccccc1` the Potency was “inactive”.
For `Brc1ccccc1`, the Potency was “inactive”.
For `C[C@]12CC[C@H]3[C@@H](CCC4=CC(=O)CC[C@@H]43)[C@@H]1CC[C@@H]2OC(=O)CCC1CCCCC1`, the Potency was “inactive”.
In the case of `Cn1sc(Cl)cc1=O`, the Potency is reported as “inactive”.
In the case of `CC(C)O.CC(C)O.OCCN(CCO)CCO.OCCN(CCO)CCO.[Ti]`, the Potency is reported as “inactive”.
In the case of `c1ccoc1`, the Potency is reported as “inactive”.
With `NCC(CC(=O)O)c1ccc(Cl)cc1` (stereo not drawn) the activity change, negative = cytotoxicity was -4.46% [at 0.29 µM] (inactive).
In the case of `CCOS(C)(=O)=O`, the Potency is reported as “inactive”.
In the case of `O=C(NCc1cccnc1)Nc1ccc([N+](=O)[O-])cc1`, the Potency is reported as “inactive”.
With `Cc1ccccc1CCl` the Potency was “inactive”.
For `ClCCCCBr`, the Potency was “inactive”.
For `COP(=S)(OC)Oc1cc(Cl)c(I)cc1Cl`, the Potency was “inactive”.
For `Nc1ccc([N+](=O)[O-])cc1[N+](=O)[O-]`, the Potency was “inactive”.
In the case of `CN1C(=O)NC(=O)C(C)(C2=CCCCC2)C1=O` (stereo not drawn), the Potency is reported as “inactive”.
For `O=C(CBr)Nc1ccc(Cl)cc1C(=O)c1ccccc1F`, the Potency was “inactive”.
In the case of `C=CC(=O)OCC(C)O` (stereo not drawn), the Potency is reported as “inactive”.
With `CC1C(=O)C[C@]2(C(C)C)C[C@H]12` (stereo partly drawn) the Potency was “inactive”.
With `C=CCC1([C@H](C)CCC)C(=O)NC(=O)NC1=O` the Potency was “inactive”.
With `COc1cc(Cl)c(OC)cc1Cl` the Potency was “inactive”.
For `CCCCCCCCCCOC(=O)c1ccccc1C(=O)OCCCCCCCCCC`, the Potency was “inactive”.
For `CCCN(CCC)c1c([N+](=O)[O-])cc(S(C)(=O)=O)cc1[N+](=O)[O-]`, the Potency was “inactive”.
With `CCc1ccc(C(=O)NN(C(=O)c2cc(C)cc(C)c2)C(C)(C)C)cc1` the Potency was “inactive”.
With `Clc1cc(Cl)c(Cl)c(Cl)c1` the Potency was “inactive”.
With `N#Cc1ccc(Cl)cc1` the Potency was “inactive”.
For `CC(=O)C(C)(C)C`, the Potency was “inactive”.
In the case of `C[N+](C)(C)CCCl`, the Potency is reported as “inactive”.
In the case of `CN1C[C@H](CNC(=O)OCc2ccccc2)C[C@@H]2c3cccc4c3c(cn4C)C[C@H]21`, the Potency is reported as “inactive”.
With `O=C(O)COc1ccc(Cl)cc1` the Potency was “inactive”.
In the case of `ClCc1cccc(Cl)c1`, the Potency is reported as “inactive”.
In the case of `COCC(C)N(C(=O)CCl)c1c(C)csc1C` (stereo not drawn), the Potency is reported as “inactive”.
With `COC1=CC(=O)O[C@@H](CCc2ccccc2)C1` the Potency was “inactive”.

— PubChem BioAssay (Tox21)
